Compound activity as filed in PubChem.
KinaseGlo FLuc: Kinase-Glo luciferase inhibition (counter-screen). Q27757. Kinase-Glo luciferase, ATP luminescence, 8 min. Potency, µM (titrated, usually from 38.3 µM), inactives show at the highest dose activity change, negative = inhibition, most hits filed as inhibitors. 200,000 compounds, 0.28% hits. AID 1379; further: on the % scale 0 is the no-effect control and ±100 the full control effect; nearly all actives have a fitted effect of over 60% in size
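Recombinant Kinase-Glo luciferase, 10 uM ATP (linear range), luciferin; imidazole pH 7.2 / KCl / MgCl2 / Tween / BSA buffer; 8 min RT; luminescence.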
NPC1 promoter act: activators of NPC1 promoter; Huh7 NPC1 promoter luciferase reporter, 24 h; Potency, µM (doses to about 9.22 µM), without a hit: top-dose activation, usual class: activators; 320,000 compounds, 2.4% hits; further: % of control where 0% means no effect; nearly all actives have a fitted effect of over 60% in size
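Luminescence read-out of NPC1 promoter-driven luciferase in stably transfected Huh7 cells; compounds delivered in DMSO and left 24 h at 37C, 5% CO2, qHTS titration format.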
Rab9 prom act: activators of Rab9 promoter. 320,000 compounds, 2.8% hits. Huh7 Rab9 promoter-luciferase reporter, luminescence, 24 h. AID 485297. Potency, µM (doses to about 9.22 µM), without a hit: at the highest dose activation, negative = inhibition, usual class: activators; further: % of control where 0% means no effect; nearly all actives have a fitted effect of over 60% in size
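Huh7 cells stably carrying a Rab9 promoter-luciferase reporter, 1500 cells per well in OP-MEM I with 10% FBS, treated with compound 24 hours at 37C. Luciferase activity read by luminescence after 10 minutes with Amplite reagent.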
FLuc counter: inhibits or activates purified firefly luciferase, miR-21 counter-screen; purified FLuc, Km substrates, luminescence inhibition; P08659; Potency, µM (titrated, usually from 57.5 µM), for the others: at the highest dose activity change, negative = inhibition, most hits filed as inhibitors; 360,000 compounds, 6.9% hits;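 further: plate controls were vehicle for no effect and reference inhibitor for full effect; nearly all actives have a fitted effect of over 55% in size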
Target sequence (P08659 whole entry, looked up): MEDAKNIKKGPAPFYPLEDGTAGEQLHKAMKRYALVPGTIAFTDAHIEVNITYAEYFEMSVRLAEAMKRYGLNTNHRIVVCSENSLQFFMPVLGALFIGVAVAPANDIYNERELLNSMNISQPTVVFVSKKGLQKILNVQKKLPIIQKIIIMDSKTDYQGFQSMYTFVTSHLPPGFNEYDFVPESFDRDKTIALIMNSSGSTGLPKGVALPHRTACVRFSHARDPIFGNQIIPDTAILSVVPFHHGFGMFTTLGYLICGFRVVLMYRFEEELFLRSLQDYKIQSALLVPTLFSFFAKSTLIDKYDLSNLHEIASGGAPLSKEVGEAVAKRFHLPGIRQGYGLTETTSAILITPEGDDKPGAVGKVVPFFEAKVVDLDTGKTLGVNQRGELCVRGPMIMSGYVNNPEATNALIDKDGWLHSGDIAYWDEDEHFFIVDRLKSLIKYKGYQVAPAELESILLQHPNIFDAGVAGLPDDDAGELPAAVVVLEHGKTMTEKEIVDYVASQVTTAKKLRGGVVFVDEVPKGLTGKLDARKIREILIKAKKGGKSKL
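Biochemical qHTS of compounds, final roughly 60 µM downward over six points, against 10 nM purified firefly luciferase using Km concentrations of substrates (10 uM D-luciferin, 10 uM ATP) in Tris acetate pH 7.5 buffer; luminescence output.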
ELG1 genotoxic: induces genotoxicity in HEK293T cells with luciferase-tagged ELG1; HEK293T ELG1-luciferase reporter, luminescence, 16 h; Potency, µM (doses to about 46 µM), without a hit: at the top dose activity change, positive = activation, usual class: activators; 330,000 compounds, 1.3% hits; AID 504466; further: % of control where 0% means no effect; nearly all actives have a fitted effect of over 60% in size
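Genotoxicity was scored as increased ELG1-luciferase reporter signal, measured by ONE-Glo luminescence (30 min, room temperature). Compound or vehicle exposure of the HEK293T reporter cells lasted 16 hr at 37°C.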
SMN2 splice up: SMN2 splice variant enhancement; Potency, µM (doses to about 46.1 µM), inactives show at the top dose activity change, positive = activation, hits mostly activators; HEK293 SMN2-luciferase splicing reporter, luminescence, 30-36 h; 210,000 compounds, 2.8% hits; further: % of control where 0% means no effect; nearly all actives have a fitted effect of over 55% in size
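HEK293 cells carry an SMN2 minigene-luciferase reporter in which exon 7 inclusion puts luciferase in frame. Cells were seeded at 2000 cells/well, attached for 10-12 hours, then exposed to compounds for 30-36 hours at 37C before ONE-Glo luminescence.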
* hit, by the source's call; ? = inconclusive; nt = not tested or not shown; ! = not confirmed by another sample. An excerpt weighted towards active compounds, which were near 7.5% of everything screened. The call rests on the fitted dose curve; in most records, active means well fitted curve in the direction sought with a large enough effect; inconclusive means small, poorly fitted or top-dose-only effect, or another doubt; inactive means no such curve, though single readings can be large; an effect the other way counts as inactive or inconclusive. Potency means the concentration at half of the fitted maximal effect.

SMILES | KinaseGlo FLuc | NPC1 promoter act | Rab9 prom act | FLuc counter | ELG1 genotoxic | SMN2 splice up
COc1cccc(NC(=O)Nc2nc(SC(C)(C)C)ns2)c1 | nt | 17% | 8% | 11µM* | 2% | nt
O=C(Nc1nc2c(s1)CCCC2)c1ccc(Br)s1 | -4% | 2.8µM* | 0.5µM* | 1.5µM* | ? | ?
c1ccc(C2=Nc3ccccc3OC2)cc1 | -29% | ? | 3.5µM* | 3µM* | 7% | 13%
O=C(NCc1ccccc1Cl)C(=O)NCC(c1cccs1)S(=O)(=O)c1ccccc1 (stereo unspecified) | nt | nt | nt | -7% | nt | nt
COc1ccc(-c2nc(C)c(CCNS(=O)(=O)c3cc(C)c(C)cc3C)s2)cc1 | nt | nt | nt | -12% | nt | nt
O=C(NCC12CC3CC(CC(C3)C1)C2)c1cc2nc(-c3ccc(F)cc3)cc(C(F)(F)F)n2n1 | nt | nt | nt | -1% | nt | nt
CC(C)Cn1c(=O)c2sccc2n2c(CCCC(=O)NCCc3ccc(Cl)cc3)nnc12 | nt | nt | nt | -7% | nt | nt
CN(C)c1ccc(/C=C/c2ccc3c4ccccc4ccc3[n+]2-c2ccccc2)cc1 | 10µM* | -47% | -41% | 27µM* | -4% | -50%
Cc1nc(CN(C)Cc2nc(Cc3ccccc3Cl)no2)cs1 | -1% | -2% | 16% | 0% | 3% | 6%
CCC1CCc2c(sc(NC(=O)C3c4ccccc4Oc4ccccc43)c2C(=O)OC)C1 (stereo unspecified) | nt | nt | nt | 1% | nt | -21%
C=CCn1c(O)c(N=NC(=O)C(O)c2ccccc2)c2ccccc21 (stereo unspecified) | nt | -1% | -5% | 2% | 0% | nt
CCOC(=O)c1cnc(SCc2ccccc2)nc1N | -1% | 1.6µM* | 0.89µM* | 2.1µM* | 7.3µM* | 5.6µM*
O=C(Nc1ccc(Cl)cc1)Nc1ccon1 | nt | -22% | 6% | ? | 3% | nt
CC1CCCC(C)N1CCCNC(=O)c1csc2c1CCCCC2 (stereo unspecified) | nt | -4% | -3% | 0% | 1% | nt
CC(=O)Oc1ccc2occ(C(=O)c3cccs3)c2c1 | 0% | ? | ? | 13µM* | ? | -1%
O=c1oc2c(CN3CCOCC3)c(O)ccc2c2ccccc12 | -2% | 4µM* | 29% | ? | 13% | 3%
CC1=NN(c2ccc(Cl)c(C(=O)O)c2)C(=O)/C1=C\c1ccc(-c2ccc(C(=O)O)cc2)o1 | -10% | 0% | 5% | 27µM* | 1% | 26%
COc1cc(C(=O)Nc2ccc(N(C)C)cc2)c([N+](=O)[O-])cc1OC | -4% | 9% | -4% | 4.8µM* | ? | -3%
O=C(NC(=S)NC1CCCCCCCCCCC1)c1cccnc1 | -4% | 0% | 3% | 0% | 4% | 0%
COc1ccc(CC(=O)NCCS(=O)(=O)N2CCN(c3ccccc3F)CC2)cc1OC | nt | nt | nt | 0% | nt | nt
S=c1[nH]nc(CSCCOc2ccc(Cl)cc2Cl)o1 | nt | 14% | 2% | 21µM* | 5% | nt
O=c1ccn(Cc2ccc(F)cc2)c2ccnc(C(F)(F)F)c12 | -1% | 1% | -2% | 8% | -4% | -91%
Cc1ccc(C)c(NC(=S)c2ccc3ccccc3n2)c1 | 0% | ? | 3.2µM* | 5.4µM* | ? | 11µM*
COc1cccc(NC(=O)c2oc3ccccc3c2NC(=O)c2cc3ccccc3o2)c1 | nt | nt | nt | ? | nt | 1%
Cn1c(Cc2ccccc2)nnc1SCC(=O)NCCc1ccccc1 | 1% | -7% | -2% | -5% | 12% | 1%
COc1ccc(C(=O)Nc2nc3c(s2)CCCC3)cc1Cl | nt | nt | nt | 2.4µM* | nt | nt
O=C(N/N=C/c1cccnc1)c1ccccc1Cl | nt | 24% | 25% | 11µM* | 15% | nt
COc1cc(-c2noc(-c3ccc(NCC4CCCO4)c([N+](=O)[O-])c3)n2)cc(OC)c1OC (stereo unspecified) | nt | nt | nt | 21µM* | nt | nt
OCc1cnc(SCc2ccccc2)n1Cc1ccccc1 | -1% | 0% | -1% | 0% | -1% | -2%
COc1ccc2c(=O)c(-c3ccccc3)coc2c1 | 2.8µM*! | 0.71µM* | 0.79µM* | 3µM* | 1% | 11µM*
